Assay results from PubChem BioAssay AID1159580 (chemical genetic matrix, 2015).
Where “and” joins values, the source holds several entries; their conditions need not be identical. Identical values can stand only once. The whole screen tested about 5,500 compounds, of which about 2,000 (36%) were called active. Roughly 18% stayed inconclusive and do not appear here. Rule as the data show it: active = normalized growth mostly below about 0.91 (no sharp cut-off); inconclusive = no clear call, values can overlap the other calls; inactive = mostly above about 0.92. Some of the results follow.

Test: chemical genetic growth profiling, strain panel (AID 1159580);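 also: tested at 20 µM; growth read once vehicle control cultures reached saturation at 30 °C; 1 = growth at the plate median or of vehicle wells; lower values mean less growth of the strain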
Settings: S. cerevisiae deletion strains, growth OD

Measured: normalized growth

CCC[C@@H]1C[C@@H](C(=O)N[C@H]([C@H]2O[C@H](SC)[C@H](O)[C@@H](O)[C@H]2O)[C@H](C)O)N(C)C1
inactive: locus YAL021C, strain ccr4, stronger effect = lower value 0.981 | locus YAL026C, strain drs2, stronger effect = lower value 0.99 | locus YAL030W, strain snc1, stronger effect = lower value 0.984 | locus YBL061C, strain skt5, stronger effect = lower value 0.981 | locus YBR009C, strain hhf1, stronger effect = lower value 1.01 | locus YBR021W, strain FUR4, stronger effect = lower value 1.01 | locus YBR023C, strain chs3, stronger effect = lower value 0.977 | locus YBR171W, strain sec66, stronger effect = lower value 0.962 | locus YBR229C, strain ROT2, stronger effect = lower value 0.991 | locus YBR231C, strain swc5, stronger effect = lower value 0.981 | locus YBR279W, strain paf1, stronger effect = lower value 0.985 | locus YCL011C, strain gbp2, stronger effect = lower value 0.997 | locus YCL016C, strain dcc1, stronger effect = lower value 1.03 | locus YCL029C, strain bik1, stronger effect = lower value 0.996 | locus YCL061C, strain MRC1, stronger effect = lower value 0.969 | locus YCL069W, strain vba3, stronger effect = lower value 0.971 | locus YCR088W, strain abp1, stronger effect = lower value 0.973 | locus YDL005C, strain med2, stronger effect = lower value 0.979 | locus YDL035C, strain GPR1, stronger effect = lower value 1.02 | locus YDL040C, strain nat1, stronger effect = lower value 0.975 | locus YDL074C, strain BRE1, stronger effect = lower value 1.03 | locus YDL101C, strain DUN1, stronger effect = lower value 0.983 | locus YDL134C, strain PPH21, stronger effect = lower value 1 | locus YDL185W, strain tfp1, stronger effect = lower value 0.979 | locus YDL192W, strain arf1, stronger effect = lower value 0.98 | locus YDR001C, strain nth1, stronger effect = lower value 0.958 | locus YDR069C, strain doa4, stronger effect = lower value 0.965 | locus YDR101C, strain arx1, stronger effect = lower value 1.01 | locus YDR137W, strain rgp1, stronger effect = lower value 0.983 | locus YDR150W, strain NUM1, stronger effect = lower value 1 | locus YDR159W, strain sac3, stronger effect = lower value 1.01 | locus YDR162C, strain NBP2, stronger effect = lower value 1.01 | locus YDR195W, strain ref2 0.922 | locus YDR297W, strain sur2, stronger effect = lower value 0.975 | locus YDR318W, strain mcm21, stronger effect = lower value 0.989 | locus YDR334W, strain swr1, stronger effect = lower value 0.929 | locus YDR335W, strain msn5, stronger effect = lower value 0.974 | locus YDR388W, stronger effect = lower value 0.992 | locus YDR392W, strain spt3, stronger effect = lower value 1.04 | locus YDR502C, strain sam2, stronger effect = lower value 0.991 | locus YEL003W, strain gim4, stronger effect = lower value 0.952 | locus YEL037C, strain rad23, stronger effect = lower value 0.983 | locus YEL061C, strain CIN8 (second series), stronger effect = lower value 0.962 | locus YEL061C, strain CIN8, stronger effect = lower value 1.01 | locus YER015W, strain faa2, stronger effect = lower value 1.01 | locus YER016W, strain bim1, stronger effect = lower value 0.987 | locus YER110C, stronger effect = lower value 0.983 | locus YER111C, strain swi4, stronger effect = lower value 0.98 | locus YER155C, strain BEM2 (second series), stronger effect = lower value 0.986 | locus YER155C, strain BEM2, stronger effect = lower value 0.975 | locus YER167W, strain BCK2, stronger effect = lower value 1.02 | locus YFR010W, strain ubp6, stronger effect = lower value 0.974 | locus YGL078C, strain dbp3, stronger effect = lower value 0.981 | locus YGL086W, strain mad1, stronger effect = lower value 1 | locus YGL167C, strain pmr1, stronger effect = lower value 0.959 | locus YGL173C, strain kem1, stronger effect = lower value 0.973 | locus YGL227W, strain vid30, stronger effect = lower value 0.978 | locus YGL240W, strain doc1, stronger effect = lower value 0.958 | locus YGL248W, strain PDE1, stronger effect = lower value 0.986 | locus YGL253W, strain hxk2, stronger effect = lower value 0.992 | locus YGR078C, strain PAC10, stronger effect = lower value 0.993 | locus YGR135W, strain pre9, stronger effect = lower value 0.955 | locus YGR252W, strain gcn5, stronger effect = lower value 0.943 | locus YHR013C, strain ard1, stronger effect = lower value 0.993 | locus YHR027C, strain rpn1, stronger effect = lower value 0.981 | locus YHR030C, strain SLT2, stronger effect = lower value 1.01 | locus YHR079C, strain IRE1 (second series), stronger effect = lower value 0.998 | locus YHR079C, strain IRE1, stronger effect = lower value 1.03 | locus YHR094C, strain hxt1, stronger effect = lower value 0.998 | locus YHR129C, strain ARP1, stronger effect = lower value 0.981 | locus YHR142W, strain chs7, stronger effect = lower value 0.995 | locus YHR200W, strain rpn10, stronger effect = lower value 0.993 | locus YIL066C, strain RNR3, stronger effect = lower value 0.991 | locus YIL073C, strain SPO22, stronger effect = lower value 1 | locus YIL125W, strain kgd1, stronger effect = lower value 0.985 | locus YIR030C, strain dcg1, stronger effect = lower value 0.99 | locus YJL092W, strain hpr5, stronger effect = lower value 0.977 | locus YJL095W, strain BCK1 (second series), stronger effect = lower value 0.978 | locus YJL095W, strain BCK1, stronger effect = lower value 0.98 and 1.02 | locus YJL115W, strain asf1, stronger effect = lower value 0.977 | locus YJL129C, strain trk1, stronger effect = lower value 0.984 | locus YJL134W, strain LCB3, stronger effect = lower value 0.998 | locus YJL154C, strain vps35, stronger effect = lower value 0.969 | locus YJL164C, strain tpk1, stronger effect = lower value 1.01 | locus YJL166W, strain qcr8, stronger effect = lower value 0.934 | locus YJL168C, strain set2, stronger effect = lower value 0.992 | locus YJL187C, strain SWE1 (second series), stronger effect = lower value 0.984 | locus YJR043C, strain POL32, stronger effect = lower value 1.01
